# The supplement of paper PMC11383364
# Values joined by “and” are separate entries in the source; they are usually repeats but may differ in a detail not shown here. Equal entries are not always repeated. ± gives the standard deviation of the averaged measurements.
# Tested on: SUM149
# Experiment: percent difference in area under dose-response curve of relative cell number, RPMI vs HPLM; higher = drug relatively more effective in HPLM than RPMI (negative = less effective in HPLM)
# Conditions: treatment time: 72 h; dose range: 10-point, 1 nM to 20 µM; media compared: RPMI vs HPLM
# Description: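 SUM149 triple-negative breast cancer cells, 500 cells/well in 384-well plates, were grown in RPMI or human plasma-like medium (HPLM) with 5% dialyzed FBS. They were pin-transferred with an anticancer plus metabolic-inhibitor library in 10-point dose series (20 µM to 1 nM). After 72 h, cells were fixed, stained with bisbenzimide and counted by Acumen plate cytometry. The AUC of relative survival vs dose was computed per medium, and the percent difference in AUC between RPMI and HPLM is reported.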
row,Structure (SMILES),percent difference in area under dose-response curve
1,CCc1c2c(nc3ccc(OC(=O)N4CCC(N5CCCCC5)CC4)cc13)-c1cc3c(c(=O)n1C2)COC(=O)[C@]3(O)CC [Irinotecan_HCl_Trihydrate],-10.1%
2,CN1CCCN(C(=O)c2cccc(-c3ccc(/C=C4/C(=O)Nc5ccc(Cl)cc54)o3)c2)CC1,-26.8%
3,CN(C)C/C=C/C(=O)Nc1cc2c(Nc3ccc(F)c(Cl)c3)ncnc2cc1O[C@H]1CCOC1 [Afatinib],2.93%
4,COc1cc([C@@H]2c3cc4c(cc3[C@@H](O[C@@H]3O[C@@H]5CO[C@@H](C)O[C@H]5[C@H](O)[C@H]3O)[C@H]3COC(=O)[C@H]23)OCO4)cc(OC)c1O [Etoposide],-22.4%
5,CC(C)C[C@H](NC(=O)CNC(=O)c1cc(Cl)ccc1Cl)B(O)O,-12.2%
6,CNC(=O)c1cc(Oc2ccc(NC(=O)Nc3ccc(Cl)c(C(F)(F)F)c3)cc2)ccn1 [Sorafenib],2.21%
7,COc1cc2ncnc(Nc3ccc(F)c(Cl)c3)c2cc1OCCCN1CCOCC1 [Gefitinib],-2.1%
8,Cc1ccc(S(=O)(=O)/C=C/C#N)cc1,0.814%
9,Cc1ccc(NC(=O)c2cccc(C(C)(C)C#N)c2)cc1Nc1ccc2ncn(C)c(=O)c2c1,-22.2%
10,CCC(C)(C)C(=O)O[C@H]1C[C@@H](C)C=C2C=C[C@H](C)[C@H](CC[C@@H]3C[C@@H](O)CC(=O)O3)[C@H]21 [Simvastatin],-12.1%
11,CCOC(=O)[C@@H](N)CCC(=O)N[C@@H](CSCc1ccccc1)C(=O)N[C@@H](C(=O)OCC)c1ccccc1 [Telintra],2.03%
12,COC1=C2C[C@@H](C)C[C@H](OC)[C@H](O)[C@@H](C)/C=C(\C)[C@H](OC(N)=O)[C@@H](OC)/C=C\C=C(/C)C(=O)NC(=CC1=O)C2=O [Geldanamycin],-5.2%
13,CC(C)CC(=O)Nc1n[nH]c2c1CN(C(=O)C1CCN(C)CC1)C2(C)C,-18.5%
14,CC[C@@H]1C(=O)N(C)c2cnc(Nc3ccc(C(=O)NC4CCN(C)CC4)cc3OC)nc2N1C1CCCC1,-23%
15,O=C(CCCCCCC(=O)Nc1ccccc1)NO [Vorinostat],4.7%
16,O=c1[nH]c(=O)n([C@H]2C[C@H](O)[C@@H](CO)O2)cc1F [Floxuridine],14.1%
17,O=C(NCCCNc1nc(Nc2cccc(NC(=O)N3CCCC3)c2)ncc1I)c1cccs1,-9.09%
18,CNC(=O)c1cc(COc2nnc(Nc3ccc(Cl)cc3)c3ccoc23)ccn1 [Telatinib],2.16%
19,CC(C)(C#N)c1cc(Cn2cncn2)cc(C(C)(C)C#N)c1 [Anastrozole],-1.33%
20,Nc1ccccc1NC(=O)c1ccc(CNC(=O)OCc2cccnc2)cc1 [Entinostat],-2.21%

row,Structure (SMILES),percent difference in area under dose-response curve
1,CC(C)=CCC1=C(O)C(=O)c2ccccc2C1=O [Lapachol],10.9%
2,C=CCNC1=C2C[C@@H](C)C[C@H](OC)[C@H](O)[C@@H](C)/C=C(\C)[C@H](OC(N)=O)[C@@H](OC)/C=C\C=C(/C)C(=O)NC(=CC1=O)C2=O,-27.6% and -16.3%
3,CN(C)/N=N/c1[nH]cnc1C(N)=O [Dacarbazine],-9.4%
4,Nc1nc(Cl)nc2c1ncn2[C@H]1C[C@H](O)[C@@H](CO)O1 [Cladribine],-12.6 ± 2.1%
5,Nc1nc(Cl)nc2c1ncn2[C@@H]1O[C@H](CO)[C@@H](O)[C@@H]1F [Clofarabine],-18.6%
6,COc1ccc(C2=N[C@H](c3ccc(Cl)cc3)[C@H](c3ccc(Cl)cc3)N2C(=O)N2CCNC(=O)C2)c(OC(C)C)c1 [Nutlin3b],2.03%
7,Cc1cccc(-c2[nH]c(C(C)(C)C)nc2-c2ccc3nccnc3c2)n1,-7.49%
8,S=C(NCc1ccc2c(c1)OCO2)N1CCN(c2ncnc3c2oc2ccccc23)CC1 [Amuvatinib],1.06%
9,CC[C@]1(O)C[C@H]2CN(CCc3c([nH]c4ccccc34)[C@@](C(=O)OC)(c3cc4c(cc3OC)N(C=O)[C@H]3[C@@](O)(C(=O)OC)[C@H](OC(C)=O)[C@]5(CC)C=CCN6CC[C@]43[C@@H]65)C2)C1 [Vincristine],-16.7%
10,O=c1cc(-c2cccc3c2Sc2ccccc2S3)oc(N2CCOCC2)c1,4.24%
11,Cc1cccc(Nc2nc(-c3ccncc3)cs2)c1,-3.22%
12,CCCc1cc(-c2nc(-c3ccc(C)cc3)cs2)ccn1 [Fatostatin_A],-2.81%
13,Nc1nc(F)nc2c1ncn2[C@@H]1O[C@H](COP(=O)(O)O)[C@@H](O)[C@@H]1O [Fludarabine_Phosphate],-16.9%
14,C/C=C1\NC(=O)[C@H]2CSSCC/C=C/[C@H](CC(=O)N[C@H](C(C)C)C(=O)N2)OC(=O)[C@H](C(C)C)NC1=O [Romidepsin],-30.5%
15,COc1cc(Br)c(Nc2nc(-c3c(C)nc4ncccn34)cs2)c(Br)c1,-0.202%
16,CC(C)(C)c1cc(NC(=O)Nc2ccc(-c3cn4c(n3)sc3cc(OCCN5CCOCC5)ccc34)cc2)no1 [Quizartinib],-0.334%
17,COc1cccc2c(NCc3ccccc3)nc(-n3c(N)nc4ccccc43)nc12,-7.47%
18,CCCCCCCCc1ccc(CCC(N)(CO)CO)cc1 [Fingolimod],3.22 ± 1.4%
19,O=C1c2c(O)ccc(O)c2C(=O)c2c(NCCNCCO)ccc(NCCNCCO)c21 [Mitoxantrone],-23.7%
20,O=C(/C=C/c1cccc(S(=O)(=O)Nc2ccccc2)c1)NO [Belinostat],-13%
